Source: PubChem
PGC1a acetyl inh: lowers PGC1a acetylation signal in U2OS cells; AlphaScreen anti-acetyl-lysine; with virally co-expressed GCN5 acetyltransferase; inhibition, % at 15.6 µM; 0.17% of 350,000 active;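 active = every replicate shows inhibition of at least 40%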;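 note: 0% = neutral control wells and 100% = positive control wells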
AF4-AF9 inh: blocks AF4 peptide binding to human AF9; 0.47% of 350,000 active; AlphaScreen, biotin-AF4 peptide binding to FLAG-AF9; P42568; inhibition, % at 10 µM;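 active = every replicate reaching a set inhibition limit, whatever the replicate mean, cut at about 25% in these data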;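 note: 0% = plate neutral control median and 100% = total signal loss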
NSD2 inh: blocks human histone methyltransferase NSD2; AID 743445; inhibition, % at 12.5 µM; 0.54% of 310,000 active; NSD2 peptide methylation, AlphaScreen, 120 min; in the data active = inhibition above about 50%
Target sequence (O96028 whole entry, looked up): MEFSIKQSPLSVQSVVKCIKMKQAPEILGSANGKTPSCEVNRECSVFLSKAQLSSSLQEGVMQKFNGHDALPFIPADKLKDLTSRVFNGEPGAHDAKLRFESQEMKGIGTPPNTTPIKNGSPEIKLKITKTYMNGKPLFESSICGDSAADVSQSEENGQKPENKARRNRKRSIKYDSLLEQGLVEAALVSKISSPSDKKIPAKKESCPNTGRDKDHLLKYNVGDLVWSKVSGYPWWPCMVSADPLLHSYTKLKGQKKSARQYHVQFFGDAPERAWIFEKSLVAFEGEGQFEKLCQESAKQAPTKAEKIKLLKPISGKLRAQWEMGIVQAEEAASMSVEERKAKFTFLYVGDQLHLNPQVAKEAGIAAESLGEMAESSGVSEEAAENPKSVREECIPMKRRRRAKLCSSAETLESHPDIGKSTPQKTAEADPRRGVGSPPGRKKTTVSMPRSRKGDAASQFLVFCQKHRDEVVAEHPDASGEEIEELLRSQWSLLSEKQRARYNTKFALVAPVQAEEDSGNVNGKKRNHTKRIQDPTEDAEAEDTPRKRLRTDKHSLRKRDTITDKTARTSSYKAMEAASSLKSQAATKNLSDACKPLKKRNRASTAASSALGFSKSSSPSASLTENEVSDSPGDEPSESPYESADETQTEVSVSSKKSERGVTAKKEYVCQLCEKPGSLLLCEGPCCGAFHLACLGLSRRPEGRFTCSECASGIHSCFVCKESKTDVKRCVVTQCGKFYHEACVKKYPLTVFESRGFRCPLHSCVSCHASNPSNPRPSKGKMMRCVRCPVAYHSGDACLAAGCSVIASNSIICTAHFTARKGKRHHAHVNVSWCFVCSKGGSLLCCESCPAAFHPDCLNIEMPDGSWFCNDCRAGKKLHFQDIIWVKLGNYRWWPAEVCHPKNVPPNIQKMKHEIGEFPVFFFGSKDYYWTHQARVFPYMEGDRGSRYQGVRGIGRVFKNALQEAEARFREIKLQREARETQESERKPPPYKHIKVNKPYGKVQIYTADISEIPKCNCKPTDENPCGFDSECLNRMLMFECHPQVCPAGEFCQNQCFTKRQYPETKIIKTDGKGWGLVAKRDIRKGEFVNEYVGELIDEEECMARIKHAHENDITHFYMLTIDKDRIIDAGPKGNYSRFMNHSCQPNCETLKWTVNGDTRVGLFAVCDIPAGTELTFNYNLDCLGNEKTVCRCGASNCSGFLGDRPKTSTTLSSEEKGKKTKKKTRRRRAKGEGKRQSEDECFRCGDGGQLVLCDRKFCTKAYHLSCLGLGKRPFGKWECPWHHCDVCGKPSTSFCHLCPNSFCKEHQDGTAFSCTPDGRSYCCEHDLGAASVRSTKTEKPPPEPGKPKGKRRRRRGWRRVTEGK
HIV Env fusion: blocks HIV Env-driven cell-cell fusion | HeLa-JRFL Env/CEM21 cell fusion, luciferase | 1.1% of 360,000 active | inhibition, % at 12.3 µM;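 active = mean replicate inhibition score of at least 50 and every replicate individually at or above 50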;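 note: 0% = plate neutral controls and 100% = maraviroc near 300 nM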
INS-1E GSIS act: GLuc luminescence reporter in INS-1E cells, primary screen for activators of glucose-dependent secretion of insulin; INS-1E GLuc reporter insulin secretion, 2-3 h; activation, % at 16.6 µM; 0.61% of 370,000 active;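 active = lowest replicate activation of at least 40%, so every replicate reaches that level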;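 note: 0% = median of neutral control wells and 100% = median of IBMX positive control wells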
Numbers without * were called inactive; nt = not tested or not shown; ! = not confirmed by another sample; [ ] = remark or other dose. In the library only some 2.1% were active in any assay of this set; here they are far more common.

SMILES	PGC1a acetyl inh	AF4-AF9 inh	NSD2 inh	HIV Env fusion	INS-1E GSIS act
CN1CCN(C(=O)CC2(CC(=O)O)CCCC2)CC1	nt	-2	1	9	24
NC(=O)NC(=O)CSc1nc(C2CCCCC2)n(-c2ccccc2)n1	nt	5	-1	-4	5
CCOC(=O)CSc1nc(Cc2ccccc2)nc2ccccc12	nt	-4	5	56*	19
CCCCCCn1c(SCC(C)C)nc2c1c(=O)[nH]c(=O)n2C	0	nt	36	nt	71*
Oc1cc(-c2cccnc2)cc2cccnc12	35	26*	nt	-108	32
Cc1ccc(OCCCCn2cnc3ccccc32)cc1	5	1	1	-18	-29
CCCCCCCCN1C(=O)[C@H](CC(=O)NCc2cccs2)C[C@@]2(C(=O)OCC)CCCC=C12	nt	-1	nt	88*	-32
CN(c1ccccc1)S(=O)(=O)c1cccc(C(=O)NCc2ccccc2CN2CCCC2)c1	-7	9	5	nt	nt
C[C@@H]1CN([C@H](C)CO)S(=O)(=O)c2ccc(C#Cc3ccccc3)cc2O[C@H]1CN(C)C(=O)C1CC1	-9	-1	nt	58*[16.7 µM]	17
C/C=C/c1ccc2c(c1)O[C@H](CN(C)C(=O)COC)[C@@H](C)CN([C@H](C)CO)S2(=O)=O	3	0	nt	2[16.7 µM]	5
CNc1ccc(Br)cc(C(=O)/C=C/c2cc(OC)ccc2OC)c1=O	12	nt	12	22	nt
Cc1ccccc1S(=O)(=O)N1CC(=O)N2[C@H](CO)[C@H](c3ccc(C#CCC4CCCC4)cc3)[C@@H]2C1	-6	-2	nt	nt	-19
O=C(NC(=O)c1ccccc1)Nc1ccccn1	nt	2	-6	68*	10
COC(=O)Cn1cc(C#N)c2ccccc21	9	nt	1	nt	70*
CN(CC(=O)Nc1ccc(F)cc1)C(=O)c1cccc(S(=O)(=O)N2CCN(c3ccc(F)cc3)CC2)c1	nt	1	nt	55*	-27
CC(=O)NS(=O)(=O)c1ccc(NC(=O)CSc2ccc(Cl)cc2)cc1	nt	1	3	14	-6
COCC(=O)Nc1ccc2c(c1)C(=O)N(C)[C@H]1CC[C@H](CC(=O)NCC(F)(F)F)O[C@H]1CO2	4	-1	nt	nt	21
O=C(NCC1CC1)[C@@H]1[C@@H](CO)[C@@H]2Cn3c(cccc3=O)[C@@H]2N1CCC(F)(F)F	-2	0	nt	nt	2
COc1cccc(-c2ccc3c(c2)[C@@H]2[C@@H](CCN2C(=O)C2CCCCC2)[C@H](CO)N3)c1	-11	36*	nt	nt	-29
CC(=O)N1CCN(C(=S)NCc2ccccc2)CC1	nt	nt	-1	3	58*
Cc1cc2ccccn2c1C(=O)c1ccc(NN)c([N+](=O)[O-])c1	8	-4	3	-10	17
CCCNC(=O)N1CC2(CCN(C(=O)c3cccc(F)c3)CC2)c2c([nH]c3cc(OC)ccc23)[C@H]1CO	-2	6	nt	nt	-4
Cc1ccc(C(=O)NN2C(=O)/C(=C/c3cccn3C)SC2=S)cc1	-3	2	16	8	-4
C[C@H](CO)N1C[C@H](C)[C@@H](CN(C)C(=O)Nc2ccc(F)cc2)OCCCC[C@H](C)Oc2ccc(NC(=O)Nc3ccc4c(c3)OCO4)cc2C1=O	-9	49*	nt	1[16.7 µM]	25
C[C@@H]1CN([C@@H](C)CO)C(=O)c2c(c3ccccc3n2C)-c2ccccc2CO[C@H]1CN(C)S(=O)(=O)c1ccc(C#N)cc1	-22	-1	nt	69*	-2
SMILES	PGC1a acetyl inh	AF4-AF9 inh	NSD2 inh	HIV Env fusion	INS-1E GSIS act
O=C(N/C(=C\c1ccccc1)C(=O)N1CCN(CCO)CC1)c1ccccc1	-2	nt	-2	79*	-4
CCOC(=O)CC1(C)N(S(=O)(=O)c2ccc(C)cc2)c2ccccc2N1S(=O)(=O)c1ccc(C)cc1	nt	-3	nt	11	nt
Cc1nc(SCC(=O)Nc2ccc3c(c2)OCO3)c(C#N)c2c1CCCC2	-10	nt	-2	nt	nt
COc1ccccc1NC(=O)N[C@@H]1CC[C@H](CC(=O)N[C@H](C)c2ccccc2)O[C@@H]1CO	-2	-1	nt	75*[16.7 µM]	2
COCC(=O)Nc1ccc2c(c1)C(=O)N(C)C[C@@H](OC)[C@H](C)CN(C(C)=O)[C@H](C)CO2	1	-3	nt	85*[16.7 µM]	4
CCOc1ccc(NC(=O)CSc2ncc(-c3ccc(F)cc3)n2Cc2ccco2)cc1	-13	39*	-5	-25	-28
OC(COc1ccc(Br)cc1)CN1CCC(Cc2ccccc2)CC1 (centres undefined)	-1	-4	1	7	-28
COc1ccc(S(=O)(=O)N(C)CC(=O)NCCCN2CCOCC2)cc1C	-5	-16	-10	0	12
N#Cc1nccnc1S(=O)(=O)c1cccs1	nt	2	0	10	134*
CCOC(=O)c1c(CS(=O)(=O)c2ccccc2)n(C)c2cc(Br)c(O)c(CN(C)C)c12	-22	6	1	67*	1
COC(=O)/C=C(\C)NC(=O)c1cccs1	6	nt	-2	4	3
O=C(NCc1cccnc1)c1ccccc1NS(=O)(=O)c1ccc(F)cc1	-2	-2	1	-17	11
CCN1/C(=C/c2ccc3cccc(C)c3[n+]2CC)Sc2ccccc21	-185	nt	45	59*	-34
Cn1cccc1C(=O)OCC(=O)NCCc1ccc(S(N)(=O)=O)cc1	-2	-2	0	72*	4
CC(=O)NC(c1ccc(C)cc1)c1cc(Cl)c2cccnc2c1O (centres undefined)	38	-3	2	23	-7
CCOC(=O)c1c(C)[nH]c(C(=O)COC(=O)/C=C/c2ccc3c(c2)OCO3)c1C	nt	nt	-1	-69	59*
Cc1ccc(S(=O)(=O)NNC(=O)C2COc3ccccc3O2)cc1 (centres undefined)	-1	nt	nt	-4	3
COc1ccccc1NC(=O)CSc1nnc(-c2ccccc2)o1	nt	-3	nt	-72	84*
COc1ccc(S(=O)(=O)N2CCCCC2)cc1NC(=O)C1CCCC1	6	2	-5	10	52*
CC(C)NC(=O)NC(=O)CSc1nncs1	nt	-1	2	-10	5
